According to PubChem BioAssay AID2391 (Southern Research Specialized Biocontainment Screening …, 2010):
The campaign covered roughly 310,000 compounds. About 410 (0.13%) were called active. Not shown: some 2% with an inconclusive outcome. How the calls were made is not given here. The list is a sample of the results. Results with a measured potency or affinity are listed apart.

Assay: RSV antiviral activity via CPE protection, HEp-2 cells, primary 10 µM value included (AID 2391)
Settings: RSV-induced CPE inhibition, at 10 µM, hits give high values

CPE inhibition, inactive:
CC(=O)Nc1ccc(NC(=O)c2c(C)nn(Cc3ccccc3Cl)c2C)cc1 1.12%
CCC(CC)c1nnc(NC(=O)c2c(C)nn(Cc3ccccc3Cl)c2C)s1 10.8%
COc1ccc(-c2nc(N=Nc3ccc(O)cc3)n[nH]2)cc1 9.37%
CN(C)S(=O)(=O)c1cc(NC(=O)CN2CCN(c3ccc(O)cc3)CC2)ccc1Cl 0.75%
OC1CCN(c2cc(-c3ccccc3)nc3cc(-c4ccc(F)cc4)nn23)CC1 5.15%
COc1cccc(-c2cc3nc(-c4ccccc4)cc(N4CCCC(O)C4)n3n2)c1 (stereo not given) 14.1%
C=CCOC(=O)C(C#N)c1nc2ccccc2nc1N1CCN(c2ccccc2OC)CC1 (stereo not given) 0.49%
CC(=O)Nc1ccc2[nH]ccc2c1 -0.73%
C/C(=N\O)c1ccc2[nH]ccc2c1 5.17%
COc1ccc(OC)c(NC(=O)c2cccc(S(=O)(=O)N(Cc3ccccc3)c3ccccc3OC)c2)c1 2.42%
Cc1nc2ccc(N=NC3=C(O)CC(C)(C)CC3=O)cc2s1 2.75%
COc1ccccc1OCCn1cc(C=O)c2ccccc21 -0.05%
O=C(Nc1ccc(F)c([N+](=O)[O-])c1)c1cccs1 4.17%
COC(=O)C(Cc1c[nH]c2ccccc12)NC(=O)c1cccs1 (stereo not given) 1.21%
O=C(NC(Cc1c[nH]c2ccccc12)C(=O)N/N=C/c1cccc2ccccc12)c1cccs1 (stereo not given) 18.5%
O=C(NC(Cc1c[nH]c2ccccc12)C(=O)O)c1cccs1 (stereo not given) -1.85%
O=C(NC(Cc1c[nH]c2ccccc12)C(=O)N/N=C/c1ccc(Br)cc1)c1cccs1 (stereo not given) -2.58%
O=C(NC(Cc1c[nH]c2ccccc12)C(=O)N1CCOCC1)c1cccs1 (stereo not given) -0.02%
CC1(C)CC(=O)c2cc(C(=O)NC3CCSC3=O)c(=O)n(-c3ccc(Cl)cc3)c2C1 (stereo not given) 0.72%
O=S(=O)(Nc1ccccc1)c1cccc2nsnc12 1.2%
CCc1ccc(N2CC(C(=O)OCC(=O)NNC(=O)c3ccccc3)CC2=O)cc1 (stereo not given) 1.46%
COc1cccc(NC(=O)C(NCC(C)(C)CN(C)C)c2ccccc2)c1 (stereo not given) 1.08%
CC1(C)Cc2cccc(C(=O)Nc3ccc(Cl)cc3)c2O1 13.1%
CC1CCN(C(=O)COC(=O)Cc2c[nH]c3ccccc23)CC1 -0.07%
CCOC(=O)N1CCc2c(sc3c2c(=O)n(-c2ccc(CC)cc2)c(=O)n3CC(=O)NCC2CCCO2)C1 (stereo not given) -1.83%
